Holding throughout (experiment): PBM; 200 nM protein, PBS
What all share (settings): dsDNA, one strand shown

Test [1] concerns the target T1, SIX6 (Homo sapiens, UniProt O95475 114-200, L167I).
T1 sequence: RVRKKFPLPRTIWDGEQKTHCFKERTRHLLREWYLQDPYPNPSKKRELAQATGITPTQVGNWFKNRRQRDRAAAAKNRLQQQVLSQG

Test [2] addresses T2, SIX6 (Homo sapiens, UniProt O95475 114-200, L143V).
T2 sequence: T1 sequence with L30V, I54L

The target of test [3] is T3, SIX6 (Homo sapiens, UniProt O95475 114-200, H141N).
T3 sequence: T1 sequence with H28N, I54L

In test [4] the target is T4, SIX6 (Homo sapiens, UniProt O95475 114-200, T165P).
T4 sequence: T1 sequence with T52P, I54L

Test [5] addresses T5, SIX6 (Homo sapiens, UniProt O95475 114-200, L167M).
T5 sequence: T1 sequence with I54M

Test [6] deals with T6, SIX6 (Homo sapiens, UniProt O95475 114-200, L143I).
T6 sequence: T1 sequence with L30I, I54L

Test [7] has as its target T7, SIX6 (Homo sapiens, UniProt O95475 114-200, T165G).
T7 sequence: T1 sequence with T52G, I54L

The target of test [8] is T8, SIX6 (Homo sapiens, UniProt O95475 114-200, T165A).
T8 sequence: T1 sequence with T52A, I54L

Test [9] deals with T9, SIX6 (Homo sapiens, UniProt O95475 114-200).
T9 sequence: T1 sequence with I54L

Test [10] addresses T10, SIX6 (Homo sapiens, UniProt O95475 114-200, L143M).
T10 sequence: T1 sequence with L30M, I54L

Test [11] concerns the target T11, SIX6 (Homo sapiens, UniProt O95475 114-200, T139Q).
T11 sequence: T1 sequence with T26Q, I54L

For test [12], the target named is T12, SIX6 (Homo sapiens, UniProt O95475 114-200, L167V).
T12 sequence: T1 sequence with I54V

Test [13] deals with T13, SIX6 (Homo sapiens, UniProt O95475 114-200, T165I).
T13 sequence: T1 sequence with T52I, I54L

These results are taken from PMC11006913.

Where a chain is given by its changes, count along the chain named.

On to ATCGTGTC, for which the binding signal is 10.1 upbm affinity estimate (log intensity, higher = more binding, comparable within an allelic series) in [1]; 9.87 upbm affinity estimate (log intensity, higher = more binding, comparable within an allelic series) in test [2]; 10.2 upbm affinity estimate (log intensity, higher = more binding, comparable within an allelic series) in [3]; 9.63 upbm affinity estimate (log intensity, higher = more binding, comparable within an allelic series) in [4]; 9.93 upbm affinity estimate (log intensity, higher = more binding, comparable within an allelic series) in test [5]; 9.97 upbm affinity estimate (log intensity, higher = more binding, comparable within an allelic series) in test [6]. Besides, the binding signal in [7] is 10.3 upbm affinity estimate (log intensity, higher = more binding, comparable within an allelic series); in [8], 10.3 upbm affinity estimate (log intensity, higher = more binding, comparable within an allelic series); in test [9] it was 10.3 upbm affinity estimate (log intensity, higher = more binding, comparable within an allelic series).
As for CGTATCAC, the binding signal in [1] is 11.2 upbm affinity estimate (log intensity, higher = more binding, comparable within an allelic series); in test [2] it was 10.3 upbm affinity estimate (log intensity, higher = more binding, comparable within an allelic series); in [3], 11.3 upbm affinity estimate (log intensity, higher = more binding, comparable within an allelic series); in test [4], 9.61 upbm affinity estimate (log intensity, higher = more binding, comparable within an allelic series); in [5] it was 10.6 upbm affinity estimate (log intensity, higher = more binding, comparable within an allelic series); in test [10], 11 upbm affinity estimate (log intensity, higher = more binding, comparable within an allelic series). Further, the binding signal in test [6] was 10.4 upbm affinity estimate (log intensity, higher = more binding, comparable within an allelic series); in [7] it was 11.3 upbm affinity estimate (log intensity, higher = more binding, comparable within an allelic series); in test [11], 11.3 upbm affinity estimate (log intensity, higher = more binding, comparable within an allelic series); in [8], 11.2 upbm affinity estimate (log intensity, higher = more binding, comparable within an allelic series); in test [12], 11 upbm affinity estimate (log intensity, higher = more binding, comparable within an allelic series); in [9], 11 upbm affinity estimate (log intensity, higher = more binding, comparable within an allelic series). Moreover, in test [13], the binding signal was 11.1 upbm affinity estimate (log intensity, higher = more binding, comparable within an allelic series).
Turning to GGTATCAC, the binding signal was 11.6 upbm affinity estimate (log intensity, higher = more binding, comparable within an allelic series) in test [1]; 10.5 upbm affinity estimate (log intensity, higher = more binding, comparable within an allelic series) in test [2]; 11.6 upbm affinity estimate (log intensity, higher = more binding, comparable within an allelic series) in [3]; 9.55 upbm affinity estimate (log intensity, higher = more binding, comparable within an allelic series) in test [4]; 10.9 upbm affinity estimate (log intensity, higher = more binding, comparable within an allelic series) in test [5]; 11.2 upbm affinity estimate (log intensity, higher = more binding, comparable within an allelic series) in [10]. For the same sequence, the binding signal in test [6] was 10.6 upbm affinity estimate (log intensity, higher = more binding, comparable within an allelic series); in test [7], 11.8 upbm affinity estimate (log intensity, higher = more binding, comparable within an allelic series); in test [11], 11.6 upbm affinity estimate (log intensity, higher = more binding, comparable within an allelic series); in test [8], 11.6 upbm affinity estimate (log intensity, higher = more binding, comparable within an allelic series); in [12] it was 11.4 upbm affinity estimate (log intensity, higher = more binding, comparable within an allelic series); in [9] it was 11.3 upbm affinity estimate (log intensity, higher = more binding, comparable within an allelic series). Besides, in test [13], the binding signal is 11.4 upbm affinity estimate (log intensity, higher = more binding, comparable within an allelic series).
Regarding ATATCATG, the binding signal in [1] was 11.1 upbm affinity estimate (log intensity, higher = more binding, comparable within an allelic series); in [2], 10.4 upbm affinity estimate (log intensity, higher = more binding, comparable within an allelic series); in test [3], 11.1 upbm affinity estimate (log intensity, higher = more binding, comparable within an allelic series); in test [4] it was 9.92 upbm affinity estimate (log intensity, higher = more binding, comparable within an allelic series); in [5], 10.8 upbm affinity estimate (log intensity, higher = more binding, comparable within an allelic series); in test [10] it was 10.9 upbm affinity estimate (log intensity, higher = more binding, comparable within an allelic series). Further, the binding signal was 10.4 upbm affinity estimate (log intensity, higher = more binding, comparable within an allelic series) in [6]; 11.1 upbm affinity estimate (log intensity, higher = more binding, comparable within an allelic series) in test [7]; 11.2 upbm affinity estimate (log intensity, higher = more binding, comparable within an allelic series) in [11]; 11 upbm affinity estimate (log intensity, higher = more binding, comparable within an allelic series) in [8]; 11 upbm affinity estimate (log intensity, higher = more binding, comparable within an allelic series) in test [12]; 11 upbm affinity estimate (log intensity, higher = more binding, comparable within an allelic series) in test [9]. In test [13], the binding signal is 11 upbm affinity estimate (log intensity, higher = more binding, comparable within an allelic series).
For the sequence GGCCCCAA, the binding signal is 8.91 upbm affinity estimate (log intensity, higher = more binding, comparable within an allelic series) in test [1]; 8.77 upbm affinity estimate (log intensity, higher = more binding, comparable within an allelic series) in test [2]; 8.92 upbm affinity estimate (log intensity, higher = more binding, comparable within an allelic series) in test [3]; 9.01 upbm affinity estimate (log intensity, higher = more binding, comparable within an allelic series) in [4]; 8.96 upbm affinity estimate (log intensity, higher = more binding, comparable within an allelic series) in test [5]; 8.92 upbm affinity estimate (log intensity, higher = more binding, comparable within an allelic series) in test [10]. Besides, the binding signal was 8.81 upbm affinity estimate (log intensity, higher = more binding, comparable within an allelic series) in test [6]; 8.9 upbm affinity estimate (log intensity, higher = more binding, comparable within an allelic series) in [7]; 9.04 upbm affinity estimate (log intensity, higher = more binding, comparable within an allelic series) in test [11]; 8.9 upbm affinity estimate (log intensity, higher = more binding, comparable within an allelic series) in test [8]; 8.9 upbm affinity estimate (log intensity, higher = more binding, comparable within an allelic series) in test [12]; 8.82 upbm affinity estimate (log intensity, higher = more binding, comparable within an allelic series) in test [9]. For the same sequence, in test [13], the binding signal is 8.91 upbm affinity estimate (log intensity, higher = more binding, comparable within an allelic series).
As to ATGGCCGC, the binding signal in test [1] was 8.86 upbm affinity estimate (log intensity, higher = more binding, comparable within an allelic series); in test [2], 8.81 upbm affinity estimate (log intensity, higher = more binding, comparable within an allelic series); in test [3] it was 8.75 upbm affinity estimate (log intensity, higher = more binding, comparable within an allelic series); in test [4], 8.94 upbm affinity estimate (log intensity, higher = more binding, comparable within an allelic series); in test [5], 8.89 upbm affinity estimate (log intensity, higher = more binding, comparable within an allelic series); in test [10] it was 8.74 upbm affinity estimate (log intensity, higher = more binding, comparable within an allelic series). Further, the binding signal is 8.82 upbm affinity estimate (log intensity, higher = more binding, comparable within an allelic series) in [6]; 8.77 upbm affinity estimate (log intensity, higher = more binding, comparable within an allelic series) in test [7]; 8.7 upbm affinity estimate (log intensity, higher = more binding, comparable within an allelic series) in test [11]; 8.69 upbm affinity estimate (log intensity, higher = more binding, comparable within an allelic series) in test [8]; 8.93 upbm affinity estimate (log intensity, higher = more binding, comparable within an allelic series) in test [12]; 8.75 upbm affinity estimate (log intensity, higher = more binding, comparable within an allelic series) in test [9]. In [13], the binding signal is 8.83 upbm affinity estimate (log intensity, higher = more binding, comparable within an allelic series).
On to ATGATACG, for which the binding signal in [1] is 11.2 upbm affinity estimate (log intensity, higher = more binding, comparable within an allelic series); in [2], 10.3 upbm affinity estimate (log intensity, higher = more binding, comparable within an allelic series); in test [3], 11.2 upbm affinity estimate (log intensity, higher = more binding, comparable within an allelic series); in test [4], 9.78 upbm affinity estimate (log intensity, higher = more binding, comparable within an allelic series); in test [5], 10.6 upbm affinity estimate (log intensity, higher = more binding, comparable within an allelic series); in [10], 11 upbm affinity estimate (log intensity, higher = more binding, comparable within an allelic series). Also, the binding signal is 10.4 upbm affinity estimate (log intensity, higher = more binding, comparable within an allelic series) in test [6]; 11.3 upbm affinity estimate (log intensity, higher = more binding, comparable within an allelic series) in test [7]; 11.2 upbm affinity estimate (log intensity, higher = more binding, comparable within an allelic series) in test [11]; 11.1 upbm affinity estimate (log intensity, higher = more binding, comparable within an allelic series) in test [8]; 11 upbm affinity estimate (log intensity, higher = more binding, comparable within an allelic series) in test [12]; 11 upbm affinity estimate (log intensity, higher = more binding, comparable within an allelic series) in [9]. The binding signal in test [13] is 10.9 upbm affinity estimate (log intensity, higher = more binding, comparable within an allelic series).
In the case of CGGGGACC, the binding signal in [1] is 8.99 upbm affinity estimate (log intensity, higher = more binding, comparable within an allelic series); in test [2], 8.83 upbm affinity estimate (log intensity, higher = more binding, comparable within an allelic series); in test [3], 8.99 upbm affinity estimate (log intensity, higher = more binding, comparable within an allelic series); in test [4] it was 8.96 upbm affinity estimate (log intensity, higher = more binding, comparable within an allelic series); in test [5] it was 8.97 upbm affinity estimate (log intensity, higher = more binding, comparable within an allelic series); in test [10], 8.88 upbm affinity estimate (log intensity, higher = more binding, comparable within an allelic series). Further, the binding signal is 8.86 upbm affinity estimate (log intensity, higher = more binding, comparable within an allelic series) in test [6]; 8.9 upbm affinity estimate (log intensity, higher = more binding, comparable within an allelic series) in test [7]; 8.95 upbm affinity estimate (log intensity, higher = more binding, comparable within an allelic series) in test [11]; 8.92 upbm affinity estimate (log intensity, higher = more binding, comparable within an allelic series) in [8]; 8.99 upbm affinity estimate (log intensity, higher = more binding, comparable within an allelic series) in [12]; 8.89 upbm affinity estimate (log intensity, higher = more binding, comparable within an allelic series) in test [9]. Also, the binding signal in test [13] is 8.91 upbm affinity estimate (log intensity, higher = more binding, comparable within an allelic series).
